Among the data in ChEMBL document CHEMBL1961873, “Compounds: GSK PKIS; Assays: Nanosyn kinase panel” (2012) are inhibition values, retold here.

Assay [1] deals with T1, Muscle, skeletal receptor tyrosine-protein kinase (Homo sapiens) (UniProt O15146).
T1 sequence (whole entry): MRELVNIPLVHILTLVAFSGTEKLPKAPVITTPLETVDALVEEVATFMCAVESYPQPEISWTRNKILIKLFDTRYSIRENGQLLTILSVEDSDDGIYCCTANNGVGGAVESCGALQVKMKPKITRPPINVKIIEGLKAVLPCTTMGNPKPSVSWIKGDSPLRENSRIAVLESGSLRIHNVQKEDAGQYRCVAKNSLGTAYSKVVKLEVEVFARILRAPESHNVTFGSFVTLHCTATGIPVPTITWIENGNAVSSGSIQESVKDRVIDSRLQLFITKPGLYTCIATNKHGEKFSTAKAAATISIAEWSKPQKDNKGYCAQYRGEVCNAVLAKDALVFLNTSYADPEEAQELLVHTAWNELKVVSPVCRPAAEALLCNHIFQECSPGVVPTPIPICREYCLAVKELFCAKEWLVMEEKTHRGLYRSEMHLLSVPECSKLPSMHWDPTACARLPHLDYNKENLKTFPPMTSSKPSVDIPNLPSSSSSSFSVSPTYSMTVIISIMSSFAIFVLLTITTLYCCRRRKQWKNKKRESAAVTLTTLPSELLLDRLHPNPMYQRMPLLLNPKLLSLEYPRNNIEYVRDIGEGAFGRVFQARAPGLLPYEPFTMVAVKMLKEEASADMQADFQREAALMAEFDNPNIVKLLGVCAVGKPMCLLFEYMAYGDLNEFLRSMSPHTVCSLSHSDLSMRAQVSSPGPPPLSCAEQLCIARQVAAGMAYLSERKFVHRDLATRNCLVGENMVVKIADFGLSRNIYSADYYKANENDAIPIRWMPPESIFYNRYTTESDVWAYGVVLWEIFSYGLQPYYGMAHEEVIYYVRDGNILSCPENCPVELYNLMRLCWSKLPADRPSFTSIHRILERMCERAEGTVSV
The settings on record: at 1 µM.

Assay [2] has as its target Platelet-derived growth factor receptor alpha (Homo sapiens) (UniProt P16234). The note with it: at 0.1 µM.
Assay [3] shares this target. The note with it: at 1 µM.
The test system of assay [4] is Platelet-derived growth factor receptor alpha (Homo sapiens), P16234 [D842V]. The note with it: at 0.1 µM.
Assay [5] has the same test system. The note with it: at 1 µM.
The test system of assay [6] is Platelet-derived growth factor receptor alpha (Homo sapiens), P16234 [T674I]. The note with it: at 0.1 µM.
For assay [7] the test system is unchanged. The settings on record: at 1 µM.
Assay [8] has as its system Platelet-derived growth factor receptor alpha (Homo sapiens), P16234 [V561D]. The settings on record: at 0.1 µM.
Assay [9] has the same test system. The settings on record: at 1 µM.
Assay [10] has as its target Platelet-derived growth factor receptor beta (Homo sapiens) (UniProt P09619). The settings on record: at 0.1 µM.
Assay [11] shares this target. The note with it: at 1 µM.
The target of assay [12] is Tyrosine-protein kinase FRK (Homo sapiens) (UniProt P42685). The settings on record: at 0.1 µM.
Chain of Tyrosine-protein kinase FRK (Homo sapiens) (P42685 whole entry): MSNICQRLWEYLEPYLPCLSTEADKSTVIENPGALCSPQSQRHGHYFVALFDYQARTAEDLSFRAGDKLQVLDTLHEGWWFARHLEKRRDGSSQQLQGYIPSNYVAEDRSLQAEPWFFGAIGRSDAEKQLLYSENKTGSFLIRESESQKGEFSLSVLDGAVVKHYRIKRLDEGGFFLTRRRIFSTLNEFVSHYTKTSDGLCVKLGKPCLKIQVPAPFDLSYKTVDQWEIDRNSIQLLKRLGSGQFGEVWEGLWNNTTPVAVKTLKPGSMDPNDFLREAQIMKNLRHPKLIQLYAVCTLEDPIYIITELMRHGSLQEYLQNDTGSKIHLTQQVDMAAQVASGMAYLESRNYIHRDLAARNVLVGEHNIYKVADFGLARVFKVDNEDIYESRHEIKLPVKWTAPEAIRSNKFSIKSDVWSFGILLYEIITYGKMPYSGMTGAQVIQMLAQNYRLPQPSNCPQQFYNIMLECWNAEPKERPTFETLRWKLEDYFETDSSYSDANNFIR
For assay [13] the target is unchanged. The note with it: at 1 µM.
Assay [14] addresses Protein-tyrosine kinase 2-beta (Homo sapiens) (UniProt Q14289). The note with it: at 0.1 µM.
Assay [15] has the same target. The settings on record: at 1 µM.
In assay [16] the target is Proto-oncogene tyrosine-protein kinase receptor Ret (Homo sapiens) (UniProt P07949). The settings on record: at 0.1 µM.
Chain of Proto-oncogene tyrosine-protein kinase receptor Ret (Homo sapiens) (P07949 whole entry): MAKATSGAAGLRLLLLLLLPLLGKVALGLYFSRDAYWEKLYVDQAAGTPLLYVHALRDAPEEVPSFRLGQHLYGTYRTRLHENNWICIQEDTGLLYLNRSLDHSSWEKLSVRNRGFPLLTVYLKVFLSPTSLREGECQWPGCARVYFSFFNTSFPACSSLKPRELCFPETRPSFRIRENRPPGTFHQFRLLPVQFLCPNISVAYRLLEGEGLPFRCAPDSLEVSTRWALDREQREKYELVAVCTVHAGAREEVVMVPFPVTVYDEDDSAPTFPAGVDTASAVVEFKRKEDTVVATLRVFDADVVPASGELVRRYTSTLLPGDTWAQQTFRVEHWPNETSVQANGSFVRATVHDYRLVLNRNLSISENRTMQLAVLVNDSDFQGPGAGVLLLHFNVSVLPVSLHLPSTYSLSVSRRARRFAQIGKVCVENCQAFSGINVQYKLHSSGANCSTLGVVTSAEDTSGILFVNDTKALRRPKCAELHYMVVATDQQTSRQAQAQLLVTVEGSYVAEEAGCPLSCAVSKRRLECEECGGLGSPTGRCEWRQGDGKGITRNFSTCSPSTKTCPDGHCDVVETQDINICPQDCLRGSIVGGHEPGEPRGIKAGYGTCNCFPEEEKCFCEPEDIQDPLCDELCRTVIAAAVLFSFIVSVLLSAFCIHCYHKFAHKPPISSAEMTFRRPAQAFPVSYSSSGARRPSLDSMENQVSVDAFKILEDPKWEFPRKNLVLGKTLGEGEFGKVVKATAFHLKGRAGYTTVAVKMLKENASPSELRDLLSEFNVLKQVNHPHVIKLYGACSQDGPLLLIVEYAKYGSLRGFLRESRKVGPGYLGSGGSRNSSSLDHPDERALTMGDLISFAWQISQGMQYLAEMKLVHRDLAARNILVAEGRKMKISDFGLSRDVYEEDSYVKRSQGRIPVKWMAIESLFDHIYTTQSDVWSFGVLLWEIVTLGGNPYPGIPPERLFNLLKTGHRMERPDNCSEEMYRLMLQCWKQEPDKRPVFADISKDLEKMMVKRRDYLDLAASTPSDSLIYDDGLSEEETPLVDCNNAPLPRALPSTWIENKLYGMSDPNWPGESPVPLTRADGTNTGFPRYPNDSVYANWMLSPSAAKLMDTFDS
The target is the same in assay [17]. The settings on record: at 1 µM.
For assay [18], the system named is Proto-oncogene tyrosine-protein kinase receptor Ret (Homo sapiens), P07949 [V804L]. The settings on record: at 0.1 µM.
The test system is the same in assay [19]. The note with it: at 1 µM.
The subject of assay [20] is Proto-oncogene tyrosine-protein kinase receptor Ret (Homo sapiens), P07949 [Y791F]. The settings on record: at 0.1 µM.

Chain of Platelet-derived growth factor receptor alpha (Homo sapiens), P16234 [V561D] (P16234 whole entry V561D): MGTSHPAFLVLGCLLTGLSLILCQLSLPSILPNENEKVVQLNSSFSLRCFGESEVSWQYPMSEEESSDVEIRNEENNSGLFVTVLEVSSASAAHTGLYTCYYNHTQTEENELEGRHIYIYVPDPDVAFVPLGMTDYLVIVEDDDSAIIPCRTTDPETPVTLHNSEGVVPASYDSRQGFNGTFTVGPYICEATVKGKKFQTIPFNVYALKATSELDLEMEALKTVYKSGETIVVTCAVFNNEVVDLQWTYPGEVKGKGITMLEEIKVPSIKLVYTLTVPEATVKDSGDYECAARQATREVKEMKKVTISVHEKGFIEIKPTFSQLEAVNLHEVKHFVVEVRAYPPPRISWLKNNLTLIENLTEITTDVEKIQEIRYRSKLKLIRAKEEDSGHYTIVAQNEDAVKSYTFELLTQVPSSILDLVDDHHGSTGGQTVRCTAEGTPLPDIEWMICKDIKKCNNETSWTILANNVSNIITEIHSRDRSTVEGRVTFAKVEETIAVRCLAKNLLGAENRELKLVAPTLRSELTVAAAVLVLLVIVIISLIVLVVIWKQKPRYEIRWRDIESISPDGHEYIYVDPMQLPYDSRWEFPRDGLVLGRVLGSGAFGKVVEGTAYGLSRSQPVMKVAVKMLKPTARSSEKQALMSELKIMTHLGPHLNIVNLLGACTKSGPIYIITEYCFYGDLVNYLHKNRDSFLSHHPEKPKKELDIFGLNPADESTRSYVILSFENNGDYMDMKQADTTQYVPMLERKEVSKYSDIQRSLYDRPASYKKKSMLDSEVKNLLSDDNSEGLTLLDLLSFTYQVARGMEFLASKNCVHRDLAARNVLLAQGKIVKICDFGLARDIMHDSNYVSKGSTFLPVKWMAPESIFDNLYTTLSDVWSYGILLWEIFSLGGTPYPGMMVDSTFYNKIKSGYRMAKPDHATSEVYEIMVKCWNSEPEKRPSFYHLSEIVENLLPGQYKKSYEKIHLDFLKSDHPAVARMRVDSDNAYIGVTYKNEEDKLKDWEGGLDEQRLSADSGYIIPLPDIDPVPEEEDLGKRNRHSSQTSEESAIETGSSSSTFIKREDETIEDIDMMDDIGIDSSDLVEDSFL
Chain of Proto-oncogene tyrosine-protein kinase receptor Ret (Homo sapiens), P07949 [Y791F] (P07949 whole entry Y791F): as the sequence (P07949 whole entry) above, with Y791F counted along it
Chain of Protein-tyrosine kinase 2-beta (Homo sapiens) (Q14289 whole entry, looked up): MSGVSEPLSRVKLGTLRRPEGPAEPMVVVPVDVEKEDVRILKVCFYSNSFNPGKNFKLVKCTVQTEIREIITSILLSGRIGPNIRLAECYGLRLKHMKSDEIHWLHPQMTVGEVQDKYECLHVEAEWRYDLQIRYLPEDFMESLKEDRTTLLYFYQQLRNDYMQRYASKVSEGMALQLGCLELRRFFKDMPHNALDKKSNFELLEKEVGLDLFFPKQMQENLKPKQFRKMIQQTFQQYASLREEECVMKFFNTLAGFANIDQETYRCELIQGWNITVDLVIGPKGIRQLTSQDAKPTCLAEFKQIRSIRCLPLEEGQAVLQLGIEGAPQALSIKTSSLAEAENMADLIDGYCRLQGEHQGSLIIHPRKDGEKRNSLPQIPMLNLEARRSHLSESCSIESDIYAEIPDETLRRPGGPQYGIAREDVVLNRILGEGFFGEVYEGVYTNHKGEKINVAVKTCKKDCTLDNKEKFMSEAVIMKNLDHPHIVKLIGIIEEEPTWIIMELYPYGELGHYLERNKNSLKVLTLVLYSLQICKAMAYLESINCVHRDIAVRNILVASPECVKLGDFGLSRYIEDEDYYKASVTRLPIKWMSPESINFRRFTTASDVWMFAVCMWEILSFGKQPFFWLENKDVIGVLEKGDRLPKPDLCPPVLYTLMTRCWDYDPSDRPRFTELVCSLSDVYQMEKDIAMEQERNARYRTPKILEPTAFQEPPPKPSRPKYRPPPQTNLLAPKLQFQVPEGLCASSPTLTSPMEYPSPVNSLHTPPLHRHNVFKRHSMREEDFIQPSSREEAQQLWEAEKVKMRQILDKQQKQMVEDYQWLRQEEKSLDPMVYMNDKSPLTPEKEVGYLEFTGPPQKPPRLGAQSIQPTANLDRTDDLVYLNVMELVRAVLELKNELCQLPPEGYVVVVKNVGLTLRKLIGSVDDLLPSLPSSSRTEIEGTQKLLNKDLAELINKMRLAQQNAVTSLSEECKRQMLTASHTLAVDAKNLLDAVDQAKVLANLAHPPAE

In the case of `COc1cccc(-n2ncc3c(N/N=C/c4cccc(F)c4)ncnc32)c1`, the inhibition is 11.4% in assay [1]; 13.6% in assay [2]; 49.5% in assay [3]; 10.6% in assay [4]; 48.1% in assay [5]; 6.11% in [6]. Besides, the inhibition amounted to 22.2% in [7]; 8.22% in [8]; 41.1% in [9]; 12.2% in [10]; 51.1% in [11]; 1.84% in [12]. Further, the inhibition in assay [13] turned out to be 2.7%; in assay [14] it was 9.51%; in assay [15], 9.99%; in assay [16], 2.64%; in assay [17] it was 18.3%; in assay [18], 3.55%. Further, the values for the inhibition in assay [19] and in [20] were 9.3% and 4.94%, respectively.
With `COc1cc2ncn(-c3cc(O[C@@H](C)c4ccccc4Cl)c(C(N)=O)s3)c2cc1OC`, the inhibition in assay [1] is 14.1%; in assay [2] it was 37.9%; in assay [3], 73.8%; in assay [4], 27%; in [5], 77.1%; in assay [6] it was 7.94%. The inhibition in [7] came out at 50%; in assay [8], 32.4%; in assay [9], 81.5%; in [10], 29.8%; in assay [11], 68.2%; in [12], 5.42%. Besides, the inhibition in assay [13] was 4.28%; in assay [14] it was -0.4%; in assay [15] it was 14%; in [16], 33.6%; in assay [17], 72.1%; in assay [18], 8.18%. Moreover, the inhibition in assay [19] is 38.3%; in assay [20], 32.5%.
Turning to `CC1=C(C(=O)Nc2ccc3[nH]ncc3c2)C(c2ccc3ccccc3c2)CC(=O)N1` (stereo not given), the inhibition in assay [1] was 5.45%; in assay [2], 8.08%; in [3], 14.6%; in [4], 2.86%; in assay [5], 5.83%; in [6], 3.54%. Further, the inhibition stood at 5.01% in [7]; 5.52% in assay [8]; 7.45% in [9]; 2.15% in [10]; 13.7% in [11]; 2.73% in assay [12]. For the same compound, the inhibition is 17.3% in assay [13]; 3.97% in assay [14]; 7.64% in assay [15]; 20.4% in [16]; 65.8% in [17]; 12.4% in [18]. Besides, the inhibition in [19] was determined as 53.2%; in [20], 20.1%.
Regarding `CCn1c(-c2nonc2N)nc2cncc(C(=O)N3CCNCC3)c21`, the inhibition in assay [1] was 4.88%; in assay [2], 6.44%; in assay [3] it was 9.34%; in assay [4], 1.69%; in assay [5], 6.27%; in assay [6], 4.21%. For the same compound, the inhibition in [7] turned out to be 6.95%; in [8], 1.16%; in assay [9], 4.29%; in [10], 1.44%; in assay [11] it was 4.8%; in [12], 3.81%. Also, the inhibition turned out to be 4.59% in assay [13]; 4.67% in assay [14]; 9.07% in [15]; 4.73% in assay [16]; 6.87% in [17]; 3.5% in assay [18]. For the same compound, the inhibition in assay [19] amounted to 6.04%; in [20] it was 5.85%.
On to `N#Cc1c(NC(=O)c2cccc3ccccc23)sc2c1CCCC2`, for which the inhibition in assay [1] turned out to be 4.97%; in [2], 6.56%; in [3], 12.2%; in assay [4], 4.04%; in [5] it was 4.85%; in assay [6], 4.77%. The inhibition in [7] was 9.67%; in assay [8], 3.45%; in [9], 6.79%; in assay [10], 3.17%; in assay [11], 9.27%; in assay [12], 2.64%. Moreover, the inhibition in assay [13] is 1.48%; in assay [14] it was 2.95%; in assay [15], 5.82%; in assay [16] it was 5.35%; in assay [17] it was 5.82%; in [18], 3.1%. Besides, the inhibition in assay [19] came out at 3.6%; in [20], 5.18%.
Take `COc1ccccc1Nc1ncc(-c2ccccc2)o1`: the inhibition in [1] came to 2.74%; in assay [2], 14.1%; in assay [3], 47.5%; in assay [4], 4.24%; in [5], 6.87%; in assay [6], 16.9%. Besides, the inhibition in [7] was 69.4%; in assay [8] it was 35.6%; in assay [9], 53.5%; in assay [10], 11.1%; in [11] it was 47.7%; in assay [12] it was 3.68%. Moreover, the inhibition amounted to 5.01% in assay [13]; 0.49% in assay [14]; 11.1% in assay [15]; 5.4% in assay [16]; 6.88% in [17]; 3.68% in [18]. The inhibition in assay [19] turned out to be 5.75%; in assay [20] it was 9.37%.
`CC1=C(C(=O)Nc2ccc3[nH]ncc3c2)C(c2ccc(F)cc2)NC(=O)N1` (stereo not given): the inhibition in assay [1] amounted to 5.88%; in [2] it was 4.38%; in [3], 10.7%; in assay [4] it was 1.76%; in assay [5], 3.2%; in assay [6], 3.58%. The inhibition in assay [7] was 3.03%; in [8], 3.01%; in assay [9], 3.64%; in assay [10] it was 3.65%; in assay [11] it was 6.86%; in assay [12], 1.9%. In addition, the inhibition in assay [13] stood at 1.47%; in assay [14] it was 10.1%; in assay [15], 8.37%; in assay [16], 6.58%; in assay [17], 35%; in assay [18], 6.27%. Besides, the inhibition in assay [19] stood at 35.5%; in [20] it was 8.37%.
